This is a sample that favours compounds with a hit; in the whole collection about 2.8% have one here.
POLI inh: DNA polymerase iota (human) inhibition. Q9UNA4. AID 588590. Potency, µM (series often up to 115 µM), actives largely listed as inhibitors. Pol iota fluorescent replication assay, 10 min. 1% of 390,000 active
Target sequence (Q9UNA4 whole entry, looked up): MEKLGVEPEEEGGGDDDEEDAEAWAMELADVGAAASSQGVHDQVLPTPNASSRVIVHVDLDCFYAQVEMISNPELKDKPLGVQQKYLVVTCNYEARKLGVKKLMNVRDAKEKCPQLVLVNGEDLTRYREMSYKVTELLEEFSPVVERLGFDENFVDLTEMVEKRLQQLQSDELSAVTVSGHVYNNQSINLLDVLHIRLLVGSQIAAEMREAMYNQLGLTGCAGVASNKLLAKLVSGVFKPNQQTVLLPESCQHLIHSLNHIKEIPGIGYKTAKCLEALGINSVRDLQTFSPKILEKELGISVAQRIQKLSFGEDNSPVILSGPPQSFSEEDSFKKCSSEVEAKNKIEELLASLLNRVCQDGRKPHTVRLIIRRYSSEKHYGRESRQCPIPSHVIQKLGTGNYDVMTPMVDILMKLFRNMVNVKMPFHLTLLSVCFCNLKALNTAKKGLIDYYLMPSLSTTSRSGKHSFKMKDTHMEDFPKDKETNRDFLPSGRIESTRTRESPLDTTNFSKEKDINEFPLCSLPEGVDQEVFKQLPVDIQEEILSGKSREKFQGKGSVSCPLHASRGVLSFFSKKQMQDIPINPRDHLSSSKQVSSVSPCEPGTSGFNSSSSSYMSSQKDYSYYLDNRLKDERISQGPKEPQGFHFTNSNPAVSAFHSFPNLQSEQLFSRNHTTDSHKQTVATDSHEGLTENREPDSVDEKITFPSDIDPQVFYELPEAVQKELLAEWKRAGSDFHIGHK
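Pol iota at 10 nM preincubated 15 min with compounds at room temperature; reaction started with fluorescent substrate, 50 nM final. Fluorescence read kinetically at 0 and 10 min; buffer-only wells as negative control.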
Pol eta inh-1: blocks human DNA polymerase eta activity | recombinant Pol eta, fluorescent DNA replication assay | Potency, µM (highest dose often 114 µM), actives largely listed as inhibitors | 1.2% of 390,000 active | AID 588591
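Fluorescent replication assay: 50 nM final substrate added after a 15 min room-temperature compound preincubation with 10 nM enzyme. Signal taken at 0 min and again at 10 min.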
POLB inh: DNA polymerase beta (human) inhibition | P06746 | Pol beta primer extension/strand displacement, fluorescence kinetic | Potency, µM (titrated, usually from 114 µM), most hits filed as inhibitors | 1.3% of 340,000 active | AID 485314
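Enzyme-only controls used 10 nM Pol beta; buffer lacking enzyme served as negative control. Compound preincubated 15 min, then 50 nM substrate added; 0 and 10 min reads at room temperature.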
PI5P4K alpha inh: inhibitors of human PI5P4K alpha; P48426; PI5P4Kalpha enzyme, ADP-Glo luminescence, 60 min; hits give low values; max response, %; 1.2% of 330,000 active; AID 652105; active = max response of -50% or lower; inconclusive = between -30% and -50%; inactive = -30% or higher; also: value at the top dose of about 77 µM
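Quantitative HTS of the MLSMR library against PI5P4Kalpha with substrate. ATP added last at 5 microM final; room temperature, 60 minutes. Remaining ATP depleted, ADP converted and read as luminescence.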
WRN inhibitor: inhibitors of human WRN helicase; WRN helicase unwinding, fluorescent forked duplex, kinetic; Potency, µM (titrated, usually from 114 µM), actives largely listed as inhibitors; 0.46% of 360,000 active; also: nearly all actives have a fitted effect of over 55% in size
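Kinetic fluorescence helicase assay: unwinding of a quenched forked DNA duplex (100 nM final) with 2 mM ATP final raises red fluorescence (525/598 nm). Compounds sat 15 min at room temperature with 20 nM WRN beforehand.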
Pol kappa inh-1: DNA polymerase kappa (human) inhibition | Q9UBT6 | purified Pol kappa, fluorescent DNA synthesis assay, 10 min | Potency, µM (top dose mostly 107 µM), most hits filed as inhibitors | 0.53% of 400,000 active
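Here, compound and 10 nM enzyme are combined for 15 min at room temperature; adding 50 nM substrate (final) starts DNA synthesis, tracked by fluorescence at 0 and 10 min against buffer-only wells.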
GALK confirm: confirmation of human galactokinase (GALK) inhibitors; shares compounds with Pol eta inh-1; Potency, µM (highest dose often 115 µM), hits mostly inhibitors; AID 2015; 70% of 150 active; purified GALK, Kinase-Glo ATP depletion luminescence
Redox cycling: counter-screen for GALK inhibitors: redox cycling H2O2 generation; shares compounds with Pol eta inh-1; 40% of 150 active; AID 2035; Phenol red-HRP H2O2 redox cycling, absorbance 600 nm; Potency, µM (top dose mostly 115 µM), usual class: inhibitors
HEK293 tox: HEK-293 cytotoxicity, GALK inhibitor secondary; Potency, µM (highest dose often 46.1 µM), usual class: inhibitors; shares compounds with Pol eta inh-1; 10% of 170 active; HEK-293 viability, ATP luminescence (CellTiter-Glo), 24/48 h
Pol kappa inh-2: Pol kappa (human) inhibition, cherry-pick confirmation; purified Pol-kappa, fluorescent strand-displacement substrate; shares compounds with Pol eta inh-1; Potency, µM, usual class: inhibitors; 76% of 920 active
Pol eta inh-2: Pol eta (human) inhibition, cherry-pick confirmation; shares compounds with Pol eta inh-1; Pol eta primer extension, TAMRA/BHQ fluorescence, 10 min; Potency, µM, usual class: inhibitors; 64% of 2,600 active; AID 720502
A number is an active result; [ ] = remark or other dose. Unless noted, calls follow the shape of the dose curve; as a rule, active = well fitted curve in the direction sought with a large enough effect; inconclusive = small, poorly fitted or top-dose-only effect, or another doubt; inactive = no such curve, though single readings can be large; an effect the other way counts as inactive or inconclusive.

How did CCCCNC1C(CC)C(CCC)C(C#N)(C#N)C1(C#N)C#N (stereo unspecified) do in these assays?
POLI inh: inactive; Pol eta inh-1: inactive; POLB inh: inactive; PI5P4K alpha inh: inactive; WRN inhibitor: inactive; Pol kappa inh-1: inactive

How did C[C@H](N)C(=O)N[C@@H](CO)C(=O)N[C@H](C(=O)N[C@H](C(=O)N[C@H](C(=O)N[C@@H](CC(N)=O)C(=O)N[C@@H](Cc1ccc(O)cc1)C(=O)N[C@H](C(=O)O)[C@@H](C)O)[C@@H](C)O)[C@@H](C)O)[C@@H](C)O do in these assays?
Pol kappa inh-1: inactive

How did CC(C)(C)NC(=O)Cn1cc(S(=O)(=O)Cc2ccc(F)cc2)c2ccccc21 do in these assays?
POLI inh: inactive; Pol eta inh-1: inactive; POLB inh: inactive; Pol kappa inh-1: inactive

Results for O=C(O)c1ccc2c(=O)n3cc(C(=O)c4ccccc4O)cc(Cl)c3nc2c1 ?
POLI inh: inconclusive; Pol eta inh-1: 8.91µM; POLB inh: inconclusive; PI5P4K alpha inh: inconclusive; WRN inhibitor: inactive; Pol kappa inh-1: inactive; Pol eta inh-2: 12

Results for CCC(=O)N1CCc2cc(Br)cc(S(=O)(=O)CCC(=O)NCCc3ccccc3Cl)c21 ?
POLI inh: inactive; Pol eta inh-1: inconclusive; POLB inh: inconclusive; Pol kappa inh-1: inactive; Pol kappa inh-2: 34; Pol eta inh-2: 76

How did COC(=O)[C@@H](NC(=O)O[C@@H]1C(=O)c2cc(Br)ccc2O[C@H]1c1cccc(OC)c1)C(C)C do in these assays?
POLB inh: inactive

What do the screens show for `CCC(C(=O)Nc1nnc(-c2ccco2)s1)c1ccccc1` (stereo unspecified)?
POLI inh: inactive; Pol eta inh-1: inconclusive; POLB inh: inactive; PI5P4K alpha inh: inactive; WRN inhibitor: inactive; Pol kappa inh-1: inactive

How did Cc1ccc(S(=O)(=O)N[C@@H](CO)C(=O)N[C@@H](Cc2ccc(O)cc2)C(=O)O)cc1 do in these assays?
POLI inh: inactive; Pol eta inh-1: inactive; POLB inh: inactive; PI5P4K alpha inh: inactive; WRN inhibitor: inactive; Pol kappa inh-1: inactive

How did CCOC(=O)c1sc(NC(=O)COC(=O)C(CCSC)NC(C)=O)nc1C (stereo unspecified) do in these assays?
POLI inh: inactive; Pol eta inh-1: inactive; POLB inh: inactive; PI5P4K alpha inh: inactive; WRN inhibitor: inactive; Pol kappa inh-1: inactive

Results for O=C(CSc1nc2c(cnn2-c2ccc(F)cc2)c(=O)[nH]1)Nc1ccc(Br)cc1 ?
POLI inh: inactive; Pol eta inh-1: 56µM; POLB inh: inconclusive; Pol kappa inh-1: inactive; Pol kappa inh-2: 17; Pol eta inh-2: inconclusive

How did CC(C)C(NC(=O)OCc1ccccc1)C(=O)OCC(=O)NC1CC1 (stereo unspecified) do in these assays?
POLI inh: inactive; Pol eta inh-1: inactive; POLB inh: inactive; PI5P4K alpha inh: inactive; WRN inhibitor: inactive; Pol kappa inh-1: inactive

How did O=C(Cn1ncc(Cl)c(Cl)c1=O)N1CCOCC1 do in these assays?
POLI inh: inactive; Pol eta inh-1: inactive; POLB inh: inactive; PI5P4K alpha inh: inactive; WRN inhibitor: inactive; Pol kappa inh-1: inactive

How did O=C(O)/C(=C/c1ccco1)NC(=O)c1ccc(Br)o1 do in these assays?
POLI inh: inconclusive; Pol eta inh-1: inconclusive; POLB inh: inconclusive; PI5P4K alpha inh: inactive; WRN inhibitor: inactive; Pol kappa inh-1: inactive; Pol eta inh-2: 60.1

Results for COc1ccc2c(c1)C(c1ccccc1C)CC(=O)O2 (stereo unspecified) ?
Pol kappa inh-1: inactive

What do the screens show for `Cc1cc(=O)oc2c(CN3CCC(C)CC3)c(O)c(Cl)cc12`?
POLI inh: inconclusive; Pol eta inh-1: 13µM; POLB inh: 16µM; PI5P4K alpha inh: inconclusive; WRN inhibitor: inconclusive; Pol kappa inh-1: inconclusive; Pol eta inh-2: inconclusive

Results for CC1(C)CC(=O)C2=C(C1)NC(Nc1nc3ccccc3o1)=NC21CCCC1 ?
POLI inh: inactive; Pol eta inh-1: inactive; POLB inh: inactive; WRN inhibitor: inactive; Pol kappa inh-1: inactive; GALK confirm: inconclusive; Redox cycling: inactive; HEK293 tox: inactive

How did O=C(O)c1ccc(S(=O)(=O)N[C@@H](Cc2ccc(O)cc2)C(=O)O)cc1 do in these assays?
Pol kappa inh-2: 11; Pol eta inh-2: 38

What do the screens show for `CS(=O)(=O)C1=NSC2=NC(=O)/C(=C\c3cccn3-c3ccccc3Cl)C(=N)N21`?
POLI inh: inconclusive; Pol eta inh-1: 40µM; POLB inh: 35µM; PI5P4K alpha inh: -95; WRN inhibitor: inactive[11.6 µM]; Pol kappa inh-1: inconclusive; Pol eta inh-2: inconclusive

Results for O=C(CN1C(=O)c2ccccc2S1(=O)=O)Nc1ncc(Cl)cc1Cl ?
POLI inh: inconclusive; Pol eta inh-1: 22µM; PI5P4K alpha inh: inconclusive; WRN inhibitor: inconclusive; Pol kappa inh-1: inconclusive; Pol eta inh-2: 30

Results for O=C1C=CC(=O)N1c1cccc2cccnc12 ?
POLI inh: inconclusive; Pol eta inh-1: 28µM; PI5P4K alpha inh: -62; WRN inhibitor: inconclusive; Pol kappa inh-1: 89µM; Pol kappa inh-2: inconclusive; Pol eta inh-2: 76

Results for COc1ccc(-c2cc(CNc3nc(NCc4ccccc4OC)nc4ccsc34)on2)cc1 ?
PI5P4K alpha inh: inconclusive; WRN inhibitor: inactive

What do the screens show for `CCOC(=O)c1sc(NC(=O)c2ccc(=O)[nH]c2)nc1C`?
POLI inh: inactive; Pol eta inh-1: inconclusive; POLB inh: inactive; PI5P4K alpha inh: inactive; WRN inhibitor: inactive; Pol kappa inh-1: inactive

Results for O=C(Oc1ccccc1Cl)c1ccc2c(=O)n3c(nc2c1)CCC3 ?
POLI inh: inactive; Pol eta inh-1: inconclusive; PI5P4K alpha inh: inactive; WRN inhibitor: inactive; Pol kappa inh-1: inactive

Assay outcomes: PubChem BioAssay, National Center for Advancing Translational Sciences (NCATS)
